Measurements from PubChem BioAssay (NCATS).
Inconclusive results are not listed. The source made the active and inactive calls. Calls follow the shape of the dose curve; as a rule, active = well fitted cell-killing curve with a large enough effect; inconclusive = small, poorly fitted or top-dose-only effect; inactive = flat fitted curve, though single readings scatter.

Key:
[1] = Cell Viability - LYMP2-009 (AID 968); also: series mostly up to about 92 µM; nearly all actives have a fitted effect of over 55% in size
[2] = Cell Viability - LYMP2-011 (AID 969); also: nearly all actives have a fitted effect of over 60% in size
Procedure, shortened: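 Cytotoxicity qHTS with ATP content as read-out: lymphoblastoid cells (2500/well) exposed to compound for 24 h at 37 C, then luciferase luminescence measured. Concentration-response data fitted with the standard Hill equation to give AC50.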

[3] = Cell Viability - LYMP2-013 (AID 970); also: series mostly up to about 92 µM; nearly all actives have a fitted effect of over 55% in size
Procedure, shortened: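 qHTS cytotoxicity: ATP-dependent luminescence (CellTiter-Glo, 30 min room temperature) read after 24 h compound exposure at 37 C of 2500 LYMP2-013 lymphoblastoid cells per well. Concentration-response fitted with Hill equation to give AC50.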

[4] = Cell Viability - LYMP2-015 (AID 971); also: nearly all actives have a fitted effect of over 55% in size
Procedure, shortened: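 Cytotoxicity readout: decrease in intracellular ATP (CellTiter-Glo luminescence) in 2500 LYMP2-015 lymphoblastoid cells/well after 24 h compound exposure at 37 C. Concentration-response data fitted with the standard Hill equation to give AC50.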

[5] = Cell Viability - LYMP2-017 (AID 972); also: series mostly up to about 92 µM; nearly all actives have a fitted effect of over 55% in size
Procedure, shortened: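 CellTiter-Glo luminescence (cellular ATP, 30 min RT) measured cytotoxicity after 24 hr compound treatment at 37 C. Cells were a human lymphoblastoid line, LYMP2-017, plated at 2500/well and incubated 5 hr first; concentration-response fitted with Hill equation for AC50.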

[6] = Cell Viability - LYMP2-019 (AID 973); also: nearly all actives have a fitted effect of over 55% in size
Procedure, shortened: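 AC50 values come from Hill-equation fits of luminescent intracellular ATP (CellTiter-Glo, 30 min, room temperature) following 24 h compound exposure at 37 C. Cells: LYMP2-019 lymphoblastoid line, 2500 per well, in complete culture medium.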

[7] = Cell Viability - LYMP2-021 (AID 974); also: nearly all actives have a fitted effect of over 55% in size
Procedure, shortened: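 AC50 values come from Hill-equation fits to CellTiter-Glo luminescence (ATP content), read after 24 hour compound exposure at 37 C of 2500 LYMP2-021 lymphoblastoid cells/well; tetraoctylammonium bromide as positive control.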

[8] = Cell Viability - LYMP2-023 (AID 975)
Procedure, shortened: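 Intracellular ATP, read by CellTiter-Glo luminescence, reports viability after 24 hr compound exposure at 37 C. 2500 lymphoblastoid cells/well (LYMP2-023) seeded 5 hr beforehand; Hill fits give AC50; positive control tetraoctylammonium bromide.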

[9] = Cell Viability - LYMP2-025 (AID 976); also: series mostly up to about 92 µM
Procedure, shortened: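 Cytotoxicity read as loss of intracellular ATP (luciferase luminescence) after 24 h compound treatment at 37 C. Uses LYMP2-025 lymphoblastoid cells in 1536-well format; Hill-equation modelling gives AC50; tetraoctylammonium bromide as positive control.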

[10] = Cell Viability - LYMP2-002 (AID 977); also: series mostly up to about 92 µM
Procedure, shortened: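 Human lymphoblastoid cells, 2500/well, complete medium; 5 h 37 C settle; compound 24 h 37 C; CellTiter-Glo, 30 min RT; luminescence. Decrease in ATP = cytotoxicity; AC50 via Hill equation.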

[11] = Cell Viability - LYMP2-006 (AID 978); also: series mostly up to about 92 µM; nearly all actives have a fitted effect of over 60% in size
Procedure, shortened: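 Cells are seeded at 2500 per well and rested 5 hr at 37 C. Compounds are added across a concentration series for 24 hr at 37 C, after which ATP is quantified by luciferase luminescence.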

[12] = Cell Viability - LYMP2-007 (AID 979);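 also: cells exposed to compound for 24 h before reading; nearly all actives have a fitted effect of over 60% in size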
Procedure, shortened: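 AC50 values come from Hill-equation fits of luminescent intracellular ATP (CellTiter-Glo, 30 min, room temperature) following 24 h compound exposure at 37 C. Cells: LYMP2-007 lymphoblastoid line, 2500 per well, in complete culture medium.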

[13] = Cell Viability - LYMP2-008 (AID 980); also: nearly all actives have a fitted effect of over 60% in size
Procedure, shortened: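 Cytotoxicity determined from ATP-dependent luciferase luminescence (CellTiter-Glo) following 24 h compound exposure of human lymphoblastoid LYMP2-008 cells at 37 C. Concentration-response data fitted to the Hill equation to give AC50.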

[14] = Cell Viability - LYMP2-010 (AID 981); also: nearly all actives have a fitted effect of over 55% in size
Procedure, shortened: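 CellTiter-Glo ATP luminescence measured cytotoxicity after 24 h compound exposure at 37 C. LYMP2-010 cells were seeded at 2500/well, with tetraoctylammonium bromide as control; concentration-response curves gave AC50 values by the Hill equation.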

[15] = Cell Viability - LYMP2-012 (AID 982)
[16] = Cell Viability - LYMP2-014 (AID 983); also: series mostly up to about 92 µM; nearly all actives have a fitted effect of over 50% in size
Procedure, shortened: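 Intracellular ATP loss, read by luciferase luminescence, measures acute cytotoxicity after 24 h compound exposure of lymphoblastoid LYMP2-014 cells (2500/well, 37 C). Concentration-response data fitted to the Hill equation for AC50.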

[17] = Cell Viability - LYMP2-016 (AID 984); also: nearly all actives have a fitted effect of over 55% in size
Procedure, shortened: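 Cells were seeded at 2500 per well and rested 5 hr before a 24 hr compound exposure at 37 C. Viability was then gauged as cellular ATP by luciferase luminescence, with AC50 values fitted to the Hill equation.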

[18] = Cell Viability - LYMP2-018 (AID 985); also: nearly all actives have a fitted effect of over 50% in size
Procedure, shortened: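 Viability read as CellTiter-Glo luminescence (cellular ATP) after 24 hr compound exposure at 37 C of 2500 LYMP2-018 lymphoblastoid cells/well, pre-plated 5 hr. Hill-equation modelling gave AC50.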

[19] = Cell Viability - LYMP2-020 (AID 986)
Procedure, shortened: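 Cytotoxicity in qHTS format: luminescent ATP readout from CellTiter-Glo after 24 h compound exposure at 37 C in complete medium. LYMP2-020 lymphoblastoid cells were seeded at 2500/well; concentration-response data fitted to the Hill equation for AC50.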

[20] = Cell Viability - LYMP2-022 (AID 987); also: nearly all actives have a fitted effect of over 55% in size
Procedure, shortened: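 Cytotoxicity read as decreased cellular ATP (CellTiter-Glo luminescence, 30 min room temperature) after 24 hours compound exposure of 2500 lymphoblastoid LYMP2-022 cells/well at 37 C. Concentration-response data fitted with standard Hill equation for AC50.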

Measured: Potency

COc1cc(/C=C/c2ccccc2)oc(=O)c1
inactive: all assays above

CCCCCCCCCCCCCC(=O)O
inactive: all assays above

COc1ccc(/C=C/c2cc(OC)cc(=O)o2)cc1
inactive: all assays above

O=C(O)c1ccccc1
inactive: all assays above

C=C(C)C1CC=C(C)C(O)C1 (stereo not given)
inactive: all assays above

C=CC(=C)CCC=C(C)C
inactive: all assays above
